An excerpt weighted towards active compounds, which were near 8% of everything screened.
PostGolgi yeast: phenotypic screen on post-Golgi transport, primary screen | post-Golgi transport phenotypic cell assay | inhibition, % at 10 µM | actives 0.9% (n = 98,000) | AID 739, 2007;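 note: yeast cells grown in 1536-well plates; yeast grown about 18 h at 30C before absorbance read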
PostGolgi ctrl: growth inhibition of yeast control strain, primary screen, counter-screen for post-Golgi transport modulator project; efflux-deficient yeast background strain, growth absorbance A615, 16 h; AID 738, 2007; actives 5% (n = 98,000); inhibition, % at 10 µM
Pyk2 oligo antag: antagonists of Pyk2 self-association, primary screen, Q293 cells, FERM NanoBiT luminescence, HTS; Protein-tyrosine kinase 2-beta (Homo sapiens), Q14289; active compounds read low; z-score (the deposit names both 25 µM and 10 µM); actives 0.83% (n = 99,000);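 active = Z-score of -3 or lower, scaled per plate to the spread of control and sample wells; inactive = z-score above -3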;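 note: negative z-score means lost luminescence so less FERM oligomerization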
Cav3 T inh: Cav3.2 calcium influx blockers – cell-based, Fluo-4 calcium fluorescence, FDSS, MLSMR library, primary screen. Voltage-dependent T-type calcium channel subunit alpha-1H (Homo sapiens), O95180. Cav3.2-expressing cells; active compounds read low. B-score at 10 µM. actives 4% (n = 100,000). AID 449739, 2010;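 active = single-dose well whose peak fluorescence ratio is a statistical outlier from its plate by either plate-standardised score or position-corrected B-score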
The depositor's hits bear a star; . = no result shown. Cut-off read from the data, not from the text of the source, unless noted: active = inhibition above about 30%; inactive = the rest.

SMILES	PostGolgi yeast	PostGolgi ctrl	Pyk2 oligo antag	Cav3 T inh
Cc1nc(CCNC(=O)COc2ccccc2)cs1	-3	0	.	-1.1
CCSC1=C(C#N)C2(CCCC2)C(C#N)=C(N)N1	-2	-3	-0.81	0.78
COc1ccccc1-c1c(C)nn2c(N3CCC4(CC3)OCCO4)cc(C)nc12	4	98*	-0.32	0.27
Oc1cccc(-c2nc3ccccc3s2)c1	-3	0	-0.68	.
COc1ccc(OC)c(NC(=S)N2CCN(C/C=C/c3ccccc3)CC2)c1	1	18	0.97	-1.1
COc1ccc(S(=O)(=O)NCc2ccccn2)c(Cl)c1Cl	-3	21	-0.13	.
COc1ccc(S(=O)(=O)N2CCC(O)(c3ccc(Cl)cc3)CC2)cc1	-11	9	-2.8	-1.6
COc1ccc(C(c2nnnn2C2CCCC2)N2CCC(C)CC2)cc1 (configuration not stated)	0	16	-1.4	-4.4*
Cc1ccc(C2CN=NC23CCc2ccccc2C3=O)cc1 (configuration not stated)	-6	15	-0.56	-0.93
COC(=O)C(Cc1c[nH]c2ccccc12)NC(=O)c1cc(-c2ccc(OC)c(OC)c2)oc1C (configuration not stated)	.	.	0.46	.
Cc1cccc(NC(=S)NC(NC(=O)c2ccco2)C(Cl)(Cl)Cl)c1 (configuration not stated)	-8	-2	-1.4	-6.1*
CCOC(=O)c1c(C)[nH]c(C(=O)COC(=O)CN2C(=O)C3CCCCC3C2=O)c1C (configuration not stated)	-5	6	-0.28	-0.021
CC1CCC2(CC1)C(Nc1cccc(Cl)c1)=NC(=S)N2CC#N (configuration not stated)	.	.	-2.1	-4.3
N#CCSc1nc(N)c(C#N)c(C2CCCCC2)c1C#N	18	51*	-0.83	-1.5
Cc1ccc(NC(=O)CSc2nnc(CCNC(=O)OC(C)(C)C)o2)c(C)c1	-2	35*	0.28	0.94
Cn1c(SCC(=O)OCC(=O)c2ccccc2)nnc1-c1cccs1	7	1	0.17	0.78
COc1cccc(C2NC(=O)c3sc(=S)n(-c4ccccc4)c3N2)c1 (configuration not stated)	-3	9	-1.1	-1.1
C=C(C)c1cccc(C(C)(C)NC(=O)N2CCN(CC)CC2)c1	6	0	1.3	1.2
CN(C)C(=O)c1cc(Cl)ccc1Sc1cc(Cl)ccc1Cl	-4	56*	-1.5	.
CCN(CC)S(=O)(=O)c1ccc2oc(C(=O)NCc3ccc(C)cc3)c(C)c2c1	-7	23	-0.88	-3.4
COC(=O)[C@@H]1C[C@@]2(O)[C@@H](O)[C@@H](O)[C@@H](O)C[C@H]2N1CC1CCCCC1	.	.	.	0.13
O=C(Cn1ncc2c1-c1ccccc1OC2)N(Cc1ccco1)C1CCCCC1	1	32*	.	-2.3
CSc1ccc(S(=O)(=O)Nc2ccc3c(c2)OCCO3)cc1	-5	21	.	-1.2
NC(=S)N/N=C/c1ccc(-c2cc(Cl)ccc2Cl)o1	19	93*	-3*	-0.61
CCOC(=O)C(C(=O)Nc1ccccc1)C1CCCCC1 (configuration not stated)	0	-2	0.51	-1.2
SMILES	PostGolgi yeast	PostGolgi ctrl	Pyk2 oligo antag	Cav3 T inh
Cc1ccc(CCN2CC(C(=O)NCCCOC(C)C)CC2=O)cc1 (configuration not stated)	18	5	0.67	-0.48
CCOC(=O)c1c(-c2ccccc2)nnn1-c1nc(OCC)nc(N2CCCCC2)n1	1	7	-1.6	-7.6*
COc1ccc(C(c2nnnn2C2CCCCC2)N2CCN(c3ccc(OC)cc3)CC2)cc1 (configuration not stated)	14	16	-2.3	-6.4*
Cc1ccc(SCCNC(=S)Nc2cc(C)ccc2C)cc1	-2	15	-0.53	-4.1*
Cc1ccc(-c2c3c(nc4sc(C(N)=O)c(N)c24)CCC3)cc1	5	50*	0.09	0.63
COc1ccc(-n2c(COc3ccc(Cl)cc3)nnc2SCc2ccc(C#N)cc2)cc1	15	21	-1.5	-4.3*
O=C(NCc1cccc(C(F)(F)F)c1)C1CC(c2c(Cl)cccc2Cl)=NO1 (configuration not stated)	-8	34*	.	-2.2
CC1(C)Cc2ccccc2-c2nc3ccccc3c(=O)n21	-11	13	-0.23	-0.91
O=S(=O)(NCC(c1cccnc1)N1CCN(c2ccccc2F)CC1)c1cccs1 (configuration not stated)	62*	35*	.	0.86
Cc1nc(N2CCN(c3ccccc3)CC2)nc2c1C(=O)CC(C)C2 (configuration not stated)	0	37*	0.07	-2.1
O=c1cc(N2CCc3ccccc3C2)[nH]c(=O)n1Cc1ccc(F)cc1	11	5	-1.3	-4*
C(=C\c1ccccc1)/CN1CCN(C(c2ccccc2)c2ccccc2)CC1	.	.	.	-0.95
Cc1ccc(-c2csc3nc4cc(C(=O)NC5CCC(O)CC5)ccc4c(=O)n23)cc1 (configuration not stated)	.	.	.	-0.34
COc1ccc(-c2ncncc2-c2csc(C)n2)c(O)c1	-1	4	-0.54	0.01

Screens deposited in PubChem by several laboratories.
